The campaign covered roughly 5,600 compounds. About 150 (2.7%) showed an effect of 50% or more. The sample holds strong results, similar compounds and a random draw of the others, so the mix is not that of the screen.
Key:
[1] = biological target: T1, Protein deacetylase HDAC6 (Homo sapiens) (UniProt Q9UBN7); conditions: at 10 µM
T1 sequence (whole entry): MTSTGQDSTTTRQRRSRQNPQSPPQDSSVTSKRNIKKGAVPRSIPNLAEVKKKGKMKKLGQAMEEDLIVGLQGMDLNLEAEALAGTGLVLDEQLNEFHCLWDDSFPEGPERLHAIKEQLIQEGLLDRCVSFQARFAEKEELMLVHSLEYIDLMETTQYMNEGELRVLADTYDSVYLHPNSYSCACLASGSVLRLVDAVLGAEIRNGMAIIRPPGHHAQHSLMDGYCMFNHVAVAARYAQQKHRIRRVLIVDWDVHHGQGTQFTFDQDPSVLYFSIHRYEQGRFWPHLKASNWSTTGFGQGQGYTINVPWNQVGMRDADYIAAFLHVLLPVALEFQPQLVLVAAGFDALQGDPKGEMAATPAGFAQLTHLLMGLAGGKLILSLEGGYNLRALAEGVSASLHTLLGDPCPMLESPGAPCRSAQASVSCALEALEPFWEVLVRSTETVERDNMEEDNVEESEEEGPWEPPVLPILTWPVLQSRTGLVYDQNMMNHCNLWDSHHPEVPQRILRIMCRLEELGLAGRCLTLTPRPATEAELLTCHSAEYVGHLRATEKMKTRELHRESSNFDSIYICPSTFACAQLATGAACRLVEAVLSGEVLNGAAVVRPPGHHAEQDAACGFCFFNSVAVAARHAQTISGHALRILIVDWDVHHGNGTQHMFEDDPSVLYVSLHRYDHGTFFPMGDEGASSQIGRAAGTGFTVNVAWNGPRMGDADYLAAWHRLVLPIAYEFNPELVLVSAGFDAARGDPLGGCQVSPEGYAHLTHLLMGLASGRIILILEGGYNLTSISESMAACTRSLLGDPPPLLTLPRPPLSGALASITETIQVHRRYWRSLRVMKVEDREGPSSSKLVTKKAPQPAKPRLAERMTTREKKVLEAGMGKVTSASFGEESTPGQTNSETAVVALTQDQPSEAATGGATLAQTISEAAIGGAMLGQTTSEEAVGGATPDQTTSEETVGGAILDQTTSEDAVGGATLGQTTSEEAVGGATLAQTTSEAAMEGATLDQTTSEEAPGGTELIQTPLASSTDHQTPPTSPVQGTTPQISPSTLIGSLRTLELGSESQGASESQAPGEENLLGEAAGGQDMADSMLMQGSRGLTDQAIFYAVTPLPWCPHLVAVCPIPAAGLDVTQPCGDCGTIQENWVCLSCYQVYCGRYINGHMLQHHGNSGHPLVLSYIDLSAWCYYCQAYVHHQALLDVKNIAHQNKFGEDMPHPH

[2] = biological target: Protein deacetylase HDAC6 (Homo sapiens) (UniProt Q9UBN7); conditions: at 10 µM; remark: listed apart in the source

| Molecule | inhibition [1] [%] | inhibition [2] [%] |
| --- | --- | --- |
| CNC(=O)c1ccccc1Sc1ccc2c(/C=C/c3ccccn3)n[nH]c2c1 | 98.1 | – |
| C[C@H](C[C@H](N)C(=O)O)C(=O)O | 2.11 | – |
| COc1c(C)cnc(Cn2cc(C#CCC(C)(C)O)c3c(Cl)nc(N)nc32)c1C | 0.42 | – |
| COc1ccc(/C=C/C(=O)O)cc1 | -6.98 | – |
| OC[C@H]1NCC[C@@H](O)[C@@H]1O | -1.49 | – |
| NC(=O)c1ccc2[nH]ccc2c1 | -7.83 | – |
| C[C@H](NC(=O)/C(C#N)=C/c1ccc(O)c(O)c1)c1ccccc1 | 20.7 | – |
| Cc1ccc(-c2ccc(C)cn2)nc1 | 70.4 | – |
| CCCC[C@]1(CC)CS(=O)(=O)c2cc(CNC(CC(=O)O)CC(=O)O)c(OC)cc2[C@@H](c2ccccc2)N1 | 0.63 | – |
| COc1cc2nc(N3CCN(C(=O)C4CCCO4)CC3)nc(N)c2cc1OC (stereo unspecified) | 79 | – |
| CC1(C)Oc2ccc(C#N)cc2[C@H](N(Cc2ncc[nH]2)c2ccc(Cl)cc2)[C@H]1O | 5.57 | – |
| Cn1cc(-c2ccc(S(=O)(=O)n3ccc(/C=C/C(=O)Nc4ccccc4N)c3)cc2)cn1 | 9.5 | – |
| CC[C@@H](Nc1c(Nc2cccc(C(=O)N(C)C)c2O)c(=O)c1=O)c1ccc(C)o1 | -5.03 | – |
| CNC(=O)c1cc2c(cn1)[nH]c1ccccc12 | 15.7 | – |
| Cn1ccc2cc3c(cc21)CCN3C(=O)Nc1cccnc1 | 69.4 | – |
| O=C(CCCCCCNC(=O)c1cnc(N(c2ccccc2)c2ccccc2)nc1)NO | 97.5 | – |
| CCNC(=O)NS(=O)(=O)c1sc(CC(C)C)cc1-c1ccc(Cn2c(-c3ccccc3)nc(OC)c2C=O)cc1 | -1.89 | – |
| O=c1c(-c2ccccc2)c1-c1ccccc1 | 10.5 | – |
| CC(C)[C@H](C(=O)Nc1ccc(C(=O)NO)cc1)c1ccccc1 | 98 | – |
| O=C(O)C1CCCN(CCC=C(c2ccccc2)c2ccccc2)C1 (stereo unspecified) | -1.71 | – |
| CCOc1cc(OCC)c(C(=O)CCC(=O)O)cc1OCC | -6.02 | – |
| O=C(Nc1ccc(Cl)cc1)Nc1cccc(-c2cccc(N3CCCC3)n2)c1 | -4.23 | – |
| CC(=O)Oc1ccccc1C(=O)Nc1ccccc1 | 24.1 | – |
| O=C(O)c1cc(=O)c2ccccc2o1 | 10.2 | – |
| CSc1ccc(OCc2ncc([N+](=O)[O-])n2C)cc1 | 20.2 | – |
| O=S(=O)(O)CC(S)CS (stereo unspecified) | 2.52 | – |

| Molecule | inhibition [1] [%] | inhibition [2] [%] |
| --- | --- | --- |
| O=C(O)c1ccccc1Nc1ccc(CCc2ccc(Cl)c(Cl)c2)cc1 | -6.85 | – |
| Cn1nc(-c2ccc(C(F)(F)F)cc2)nc2c(=O)n(C)c(=O)nc1-2 | 82.8 | – |
| O=C(Cc1ccc(-c2ccccc2)cc1)Nc1ccccn1 | 44.2 | – |
| CO[C@H]1/C=C/O[C@@]2(C)Oc3c(C)c(O)c4c(O)c(cc(O)c4c3C2=O)NC(=O)/C(C)=C\C=C\C(C)[C@H](O)[C@@H](C)[C@@H](O)[C@@H](C)[C@H](OC(C)=O)[C@@H]1C (stereo partly specified) | 1.34 | – |
| CC(C)c1ccc(-c2cc(=O)c3ccccc3o2)cc1 | 77.3 | – |
| N[C@H](C(=O)O)c1ccc(O)c(C(=O)O)c1 | -4.47 | – |
| Cc1cccc(NC(=O)CN2CCC(c3ccccn3)CC2)c1 | 32 | – |
| COc1ccc(S(=O)(=O)Nc2cc(Cl)cc(Cl)c2OC)cc1N1CCNCC1 | -0.38 | – |
| COCCOc1ccc(N2CCN(CCn3ncc4c3nc(N)n3nc(-c5ccco5)nc43)CC2)cc1 | 4.38 | – |
| COc1cc2c(c(OC)c1OC)-c1c(cc3c(c1OC)OCO3)C[C@@H](C)[C@@H](C)C2 | -5.94 | – |
| CCCCc1nc(-c2ccc(OCCCN(CC)CC)cc2)cn1-c1ccc(Oc2ccc(Cl)cc2)cc1 | 9.56 | – |
| Cn1c(NCCN(CCO)CCCc2ccc([N+](=O)[O-])cc2)cc(=O)n(C)c1=O | -7.89 | – |
| CC(C)(C)c1cc(C(=O)/C(C#N)=N/Nc2cccc(Cl)c2)no1 | 7.67 | – |
| COc1cc(-n2cnc3cc(-c4ccc(Cl)cc4)sc3c2=O)ccc1OCCN1CCCC1 | 2.09 | – |
| COc1ccc(COc2ccc(Cc3cnc(N)nc3N)cc2OC)cc1 | 58.8 | – |
| COc1ccc(Cl)cc1[C@]1(F)C(=O)Nc2cc(C(F)(F)F)ccc21 | -2.57 | – |
| COLISTIMETHATE SODIUM, CHEMBL1201441 | – | 0.02 |
| COc1cc(NC(=O)c2ccc(-c3ccc(Cl)cc3)o2)cc(OC)c1 | 4.45 | – |
| CO[C@H]1CC[C@@H](C(=O)c2ccc3nc4c(cc3c2)CCCO4)CC1 | 1.73 | – |
| NCC(=O)N1C[C@H](NC(=O)c2ccccc2)C[C@H]1C(=O)O | -0.8 | – |
| NS(=O)(=O)c1nn2cc(-c3ccccc3)nc2s1 | 82 | – |
| CS(=O)(=O)c1ccc(Oc2cc(F)cc(C#N)c2)c2c1[C@H](O)C(F)(F)C2 | -4.01 | – |
| O=C1c2ccccc2C(=O)C1c1ccccc1 | 0.29 | – |
| Cc1n[nH]c2ccc(-c3cncc(OC[C@@H](N)Cc4ccccc4)c3)cc12 | -5.53 | – |
| N=C(N)c1cc2ccc(OC(=O)c3cccs3)cc2s1 | 98.3 | – |
